Results reported in PubChem BioAssay (EPA / NIEHS).
Results filed as inconclusive are left out. Calls of active or inactive are those of the source. The calls were made as follows: active = hit-call score of the fitted dose curve at least 0.9, where 1 is the maximum; inconclusive = response in the unintended direction; inactive = score below 0.9.

Tests used:
[1] = molecular target: human Serotonin, 5-Hydroxytryptamine Receptor 7 (5HT7), HTR7 (gene 3363) (UniProt P34969); test: NVS_GPCR_h5HT7: NovaScreen (NVS) G Protein-Coupled Receptor Assay for human Serotonin, 5-Hydroxytryptamine Receptor 7 (5HT7) (AID 2283255);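 also: hits reduce specific radioligand binding relative to DMSO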
How it was run: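 Filter-bound radioactivity counted after 1 h, with loss of specific radioligand binding fitted against DMSO. Membrane protein came from CHO cells expressing human 5HT7. Chemicals were tested first at 25 uM in duplicate, then in concentration series if active.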

[2] = system: bovine Histamine 1 Receptor (H1), gene 281231; test: NVS_GPCR_bH1: NovaScreen (NVS) G Protein-Coupled Receptor Assay for bovine Histamine 1 Receptor (H1) (AID 2283246)
How it was run: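 Hits from a 25 uM duplicate primary screen were retested in concentration series (top 50 uM); binding measured as scintillation-counted displacement of radioligand from bovine cerebellar membranes after 1 h, normalised to DMSO.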

[3] = molecular target: Adenosine receptor A1 (Bos taurus) (UniProt P28190); test: NVS_GPCR_bAdoR_NonSelective: NovaScreen (NVS) G Protein-Coupled Receptor Assay for bovine Adenosine Receptor (AdoR), Non-selective Binding (AID 2283244)
Sequence of Adenosine receptor A1 (Bos taurus) (P28190 whole entry, looked up): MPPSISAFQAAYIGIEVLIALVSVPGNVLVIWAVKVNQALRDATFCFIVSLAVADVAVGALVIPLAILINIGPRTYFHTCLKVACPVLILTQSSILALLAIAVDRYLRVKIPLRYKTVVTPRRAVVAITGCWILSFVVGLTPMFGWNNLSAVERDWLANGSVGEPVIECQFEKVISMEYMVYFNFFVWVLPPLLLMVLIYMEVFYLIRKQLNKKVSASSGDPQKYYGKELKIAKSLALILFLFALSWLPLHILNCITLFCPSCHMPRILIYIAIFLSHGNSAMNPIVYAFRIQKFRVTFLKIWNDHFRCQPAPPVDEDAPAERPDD
How it was run: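 Cell-free binding with membranes from bovine striatum: radioligand displaced by test chemical, read after 1 h by filtration and scintillation. Single-point 25 uM duplicate primary, 50 uM top concentration in follow-up curves, DMSO baseline.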

[4] = system: guinea pig Leukotriene B4 Receptor (LTB4), gene 100379538; test: NVS_GPCR_gLTB4: NovaScreen (NVS) G Protein-Coupled Receptor Assay for guinea pig Leukotriene B4 Receptor (LTB4) (AID 2283247)
How it was run: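 Membranes from guinea pig spleen incubated 2 h with radioligand and compound; bound counts measured by filtration and scintillation. Screened first at 25 uM in duplicate, then actives titrated to a 50 uM top concentration relative to DMSO.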

[5] = molecular target: guinea pig Leukotriene D4 Receptor (LTD4), CYSLTR1 (gene 100135514) (UniProt Q2NNR5); test: NVS_GPCR_gLTD4: NovaScreen (NVS) G Protein-Coupled Receptor Assay for guinea pig Leukotriene D4 Receptor (LTD4) (AID 2283248)
Sequence of guinea pig Leukotriene D4 Receptor (LTD4), CYSLTR1 (gene 100135514) (Q2NNR5 whole entry, looked up): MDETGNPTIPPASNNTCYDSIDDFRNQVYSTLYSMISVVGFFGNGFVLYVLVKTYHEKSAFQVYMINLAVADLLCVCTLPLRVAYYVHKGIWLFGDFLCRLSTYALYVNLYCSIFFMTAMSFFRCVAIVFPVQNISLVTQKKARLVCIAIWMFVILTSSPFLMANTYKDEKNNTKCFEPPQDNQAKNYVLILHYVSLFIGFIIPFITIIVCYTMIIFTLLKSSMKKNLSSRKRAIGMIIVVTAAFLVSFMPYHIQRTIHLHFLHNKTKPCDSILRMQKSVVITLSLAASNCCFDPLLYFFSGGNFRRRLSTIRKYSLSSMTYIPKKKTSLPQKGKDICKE
How it was run: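 Guinea pig lung membrane preparation; bound radioligand measured by filter scintillation after 1 h, loss of signal versus DMSO marking displacement. Compounds tested at 25 uM in duplicate, hits retested to max 50 uM.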

[6] = molecular target: human Serotonin, 5-Hydroxytryptamine Receptor 5A (5HT5A), HTR5A (gene 3361) (UniProt P47898); test: NVS_GPCR_h5HT5A: NovaScreen (NVS) G Protein-Coupled Receptor Assay for human Serotonin, 5-Hydroxytryptamine Receptor 5A (5HT5A) (AID 2283251)
Sequence of human Serotonin, 5-Hydroxytryptamine Receptor 5A (5HT5A), HTR5A (gene 3361) (P47898 whole entry, looked up): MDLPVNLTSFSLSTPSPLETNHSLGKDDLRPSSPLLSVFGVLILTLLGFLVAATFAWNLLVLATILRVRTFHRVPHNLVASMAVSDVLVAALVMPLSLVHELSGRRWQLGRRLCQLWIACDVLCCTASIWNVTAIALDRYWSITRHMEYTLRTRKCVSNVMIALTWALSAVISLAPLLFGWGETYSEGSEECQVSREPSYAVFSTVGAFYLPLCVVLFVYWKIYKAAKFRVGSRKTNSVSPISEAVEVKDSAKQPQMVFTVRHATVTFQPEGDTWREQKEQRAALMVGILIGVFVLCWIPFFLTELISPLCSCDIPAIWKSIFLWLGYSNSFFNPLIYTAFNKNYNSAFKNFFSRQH
How it was run: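 Membranes from HEK293 cells, radioligand binding read by filtration and scintillation after 1 h. Single-concentration duplicate testing at 25 uM, then concentration-response for actives; positive-direction fitting relative to DMSO.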

[7] = molecular target: human Adenosine A2a Receptor (AdoRA2a), ADORA2A (gene 135) (UniProt P29274); test: NVS_GPCR_hAdoRA2a: NovaScreen (NVS) G Protein-Coupled Receptor Assay for human Adenosine A2a Receptor (AdoRA2a) (AID 2283256)
Sequence of human Adenosine A2a Receptor (AdoRA2a), ADORA2A (gene 135) (P29274 whole entry, looked up): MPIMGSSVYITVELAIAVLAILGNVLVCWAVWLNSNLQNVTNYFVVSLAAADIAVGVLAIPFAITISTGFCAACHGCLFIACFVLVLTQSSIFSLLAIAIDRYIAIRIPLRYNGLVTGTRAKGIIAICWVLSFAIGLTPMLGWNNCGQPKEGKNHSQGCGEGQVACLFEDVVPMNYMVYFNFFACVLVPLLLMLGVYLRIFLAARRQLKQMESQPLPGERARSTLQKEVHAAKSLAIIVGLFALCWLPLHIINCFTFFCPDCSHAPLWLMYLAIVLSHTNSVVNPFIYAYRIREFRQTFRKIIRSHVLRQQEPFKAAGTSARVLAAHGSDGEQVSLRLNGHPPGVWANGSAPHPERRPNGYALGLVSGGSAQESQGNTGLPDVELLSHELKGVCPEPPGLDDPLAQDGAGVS
How it was run: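 Compounds screened in duplicate at 25 uM, with actives followed up in concentration series, for displacement of a radioligand from HEK293-derived receptor protein. Bound counts read by filter scintillation at 1.5 hours, DMSO as baseline.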

[8] = molecular target: human Adrenergic, Alpha 2c Receptor (Adra2C), ADRA2C (gene 152) (UniProt P18825); test: NVS_GPCR_hAdra2C: NovaScreen (NVS) G Protein-Coupled Receptor Assay for human Adrenergic, Alpha 2c Receptor (Adra2C) (AID 2283259)
Sequence of human Adrenergic, Alpha 2c Receptor (Adra2C), ADRA2C (gene 152) (P18825 whole entry, looked up): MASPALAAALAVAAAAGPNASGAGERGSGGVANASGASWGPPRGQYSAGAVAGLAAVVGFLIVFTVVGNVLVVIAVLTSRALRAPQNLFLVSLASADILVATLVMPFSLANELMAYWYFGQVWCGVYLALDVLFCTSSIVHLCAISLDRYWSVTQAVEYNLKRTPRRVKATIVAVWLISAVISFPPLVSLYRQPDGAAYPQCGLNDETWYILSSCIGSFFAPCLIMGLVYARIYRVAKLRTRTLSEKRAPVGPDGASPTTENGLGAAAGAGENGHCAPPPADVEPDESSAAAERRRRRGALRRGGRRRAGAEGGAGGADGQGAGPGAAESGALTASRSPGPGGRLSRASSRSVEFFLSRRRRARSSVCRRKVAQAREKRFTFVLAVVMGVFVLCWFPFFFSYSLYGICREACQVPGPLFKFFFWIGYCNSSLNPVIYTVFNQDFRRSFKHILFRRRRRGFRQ
How it was run: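 Screened first in duplicate at 25 uM, with actives then run as concentration series. Membranes from Sf9 cells were exposed for 1 h, and displacement of radioligand was counted after filtration, using DMSO as baseline.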

[9] = NVS_GPCR_bNPY_NonSelective: NovaScreen (NVS) G Protein-Coupled Receptor Assay for bovine Neuropeptide Y (NPY) Receptor, Non-selective Binding (AID 2283245)
How it was run: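 Displacement of radioligand from bovine hippocampal membrane receptors, read by filtration and scintillation counting after 1 hour. Concentration-response to a top of 50 uM followed a 25 uM duplicate primary screen. Loss of signal versus DMSO.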

[10] = molecular target: human Serotonin, 5-Hydroxytryptamine Receptor 2A (5HT2A), HTR2A (gene 3356) (UniProt P28223); test: NVS_GPCR_h5HT2A: NovaScreen (NVS) G Protein-Coupled Receptor Assay for human Serotonin, 5-Hydroxytryptamine Receptor 2A (5HT2A) (AID 2283249)
Sequence of human Serotonin, 5-Hydroxytryptamine Receptor 2A (5HT2A), HTR2A (gene 3356) (P28223 whole entry, looked up): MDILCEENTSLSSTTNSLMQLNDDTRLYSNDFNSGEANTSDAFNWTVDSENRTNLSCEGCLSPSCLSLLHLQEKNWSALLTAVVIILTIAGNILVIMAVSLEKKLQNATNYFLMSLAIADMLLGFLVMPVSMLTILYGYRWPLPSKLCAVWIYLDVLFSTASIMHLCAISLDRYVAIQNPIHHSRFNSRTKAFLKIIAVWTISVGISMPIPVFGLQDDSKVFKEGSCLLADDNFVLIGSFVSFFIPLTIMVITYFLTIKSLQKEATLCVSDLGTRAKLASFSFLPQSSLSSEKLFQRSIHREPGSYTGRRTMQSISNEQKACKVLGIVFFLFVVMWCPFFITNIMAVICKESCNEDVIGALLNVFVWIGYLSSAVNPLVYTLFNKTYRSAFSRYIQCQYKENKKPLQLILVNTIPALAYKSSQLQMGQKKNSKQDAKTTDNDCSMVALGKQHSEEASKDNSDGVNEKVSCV
How it was run: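 Radioligand displacement on human cortex tissue extract, counted by filtration and scintillation 1.5 h post-dosing. Initial single-concentration screen at 25 uM in duplicate, concentration series in follow-up; DMSO as baseline.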

[11] = system: guinea pig Muscarinic, Peripheral (Mperiperal) Receptor, Non-selective Binding, gene 100379235; test: NVS_GPCR_gMPeripheral_NonSelective: NovaScreen (NVS) G Protein-Coupled Receptor Assay for guinea pig Muscarinic, Peripheral (Mperiperal) Receptor, Non-selective Binding (AID 2283250)
How it was run: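 Screened in duplicate at 25 uM, hits retested in concentration series to 50 uM max, using bladder membrane radioligand displacement from guinea pig. Filtration and scintillation counting 1 h post-dose, fitted relative to DMSO.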

[12] = molecular target: guinea pig Opioid, Kappa 1 Receptor (OpiateK), OPRK1 (gene 100135587) (UniProt P41144); test: NVS_GPCR_gOpiateK: NovaScreen (NVS) G Protein-Coupled Receptor Assay for guinea pig Opioid, Kappa 1 Receptor (OpiateK) (AID 2283252);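 also: active means reduced radioligand binding relative to DMSO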
Sequence of guinea pig Opioid, Kappa 1 Receptor (OpiateK), OPRK1 (gene 100135587) (P41144 whole entry, looked up): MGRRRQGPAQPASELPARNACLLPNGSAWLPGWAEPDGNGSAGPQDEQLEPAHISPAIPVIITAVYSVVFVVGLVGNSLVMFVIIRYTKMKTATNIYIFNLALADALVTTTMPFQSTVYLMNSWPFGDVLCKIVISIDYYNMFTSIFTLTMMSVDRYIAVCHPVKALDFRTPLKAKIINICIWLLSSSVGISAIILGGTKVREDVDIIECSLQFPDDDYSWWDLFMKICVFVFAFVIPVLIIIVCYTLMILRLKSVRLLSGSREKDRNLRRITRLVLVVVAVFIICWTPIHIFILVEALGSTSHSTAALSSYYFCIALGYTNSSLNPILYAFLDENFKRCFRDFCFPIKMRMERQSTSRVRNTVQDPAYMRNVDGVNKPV
How it was run: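 Radioligand binding to kappa opioid receptor in guinea pig cerebellar membranes, read by filtration and scintillation at 2 h. Compounds first tested in duplicate at 25 uM, then actives in concentration series; signal loss fitted against DMSO.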

[13] = molecular target: human Serotonin, 5-Hydroxytryptamine Receptor 6 (5HT6), HTR6 (gene 3362) (UniProt P50406); test: NVS_GPCR_h5HT6: NovaScreen (NVS) G Protein-Coupled Receptor Assay for human Serotonin, 5-Hydroxytryptamine Receptor 6 (5HT6) (AID 2283253)
How it was run: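 Filter scintillation counting of radioligand displacement from HEK293-expressed 5HT6, 1 hour post-dose, with loss of signal relative to DMSO. Single 25 uM duplicates first, with concentration series for confirmation.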

[14] = molecular target: human Adenosine A1 Receptor (AdoRA1), ADORA1 (gene 134) (UniProt P30542); test: NVS_GPCR_hAdoRA1: NovaScreen (NVS) G Protein-Coupled Receptor Assay for human Adenosine A1 Receptor (AdoRA1) (AID 2283254)
Sequence of human Adenosine A1 Receptor (AdoRA1), ADORA1 (gene 134) (P30542 whole entry, looked up): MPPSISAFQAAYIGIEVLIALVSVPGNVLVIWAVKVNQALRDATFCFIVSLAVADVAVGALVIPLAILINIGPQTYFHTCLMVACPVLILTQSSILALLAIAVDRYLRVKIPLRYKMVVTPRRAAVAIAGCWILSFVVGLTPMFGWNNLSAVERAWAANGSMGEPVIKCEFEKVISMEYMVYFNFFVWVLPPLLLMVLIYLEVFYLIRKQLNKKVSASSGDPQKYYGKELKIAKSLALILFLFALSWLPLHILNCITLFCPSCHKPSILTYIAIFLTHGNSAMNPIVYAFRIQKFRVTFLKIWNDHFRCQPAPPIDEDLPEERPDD
How it was run: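 Radioligand binding was run on human cortical membranes, cell-free, with filter-based scintillation counting 1 h after dosing. The primary screen was duplicate at 25 uM, followed by concentration series. Signal loss versus DMSO was fitted positive-direction.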

[15] = molecular target: human Adrenergic, Alpha 2A Receptor (Adra2A), ADRA2A (gene 150) (UniProt P08913); test: NVS_GPCR_hAdra2A: NovaScreen (NVS) G Protein-Coupled Receptor Assay for human Adrenergic, Alpha 2A Receptor (Adra2A) (AID 2283257)
Sequence of human Adrenergic, Alpha 2A Receptor (Adra2A), ADRA2A (gene 150) (P08913 whole entry, looked up): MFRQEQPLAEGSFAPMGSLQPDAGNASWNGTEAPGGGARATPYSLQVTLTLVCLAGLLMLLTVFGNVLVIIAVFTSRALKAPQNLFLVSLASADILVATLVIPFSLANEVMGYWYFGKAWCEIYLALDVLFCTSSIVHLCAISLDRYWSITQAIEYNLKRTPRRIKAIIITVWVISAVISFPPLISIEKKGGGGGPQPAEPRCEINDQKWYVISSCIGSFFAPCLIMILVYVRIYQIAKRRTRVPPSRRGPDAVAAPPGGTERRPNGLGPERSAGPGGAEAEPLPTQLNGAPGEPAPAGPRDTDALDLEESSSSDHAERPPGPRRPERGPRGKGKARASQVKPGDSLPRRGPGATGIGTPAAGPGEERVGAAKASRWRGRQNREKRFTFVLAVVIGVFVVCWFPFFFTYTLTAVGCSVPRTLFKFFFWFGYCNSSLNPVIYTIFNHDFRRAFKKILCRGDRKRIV
How it was run: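 Displacement of a specific radioligand from HT29 membrane protein was counted by filter scintillation after 1 h. Compounds were screened in duplicate at 25 uM, and actives were retested in concentration series. Fitting was positive-direction against DMSO.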

[16] = molecular target: human Adrenergic, Beta 1 Receptor (Adrb1), ADRB1 (gene 153) (UniProt P08588); test: NVS_GPCR_hAdrb1: NovaScreen (NVS) G Protein-Coupled Receptor Assay for human Adrenergic, Beta 1 Receptor (Adrb1) (AID 2283258)
Sequence of human Adrenergic, Beta 1 Receptor (Adrb1), ADRB1 (gene 153) (P08588 whole entry, looked up): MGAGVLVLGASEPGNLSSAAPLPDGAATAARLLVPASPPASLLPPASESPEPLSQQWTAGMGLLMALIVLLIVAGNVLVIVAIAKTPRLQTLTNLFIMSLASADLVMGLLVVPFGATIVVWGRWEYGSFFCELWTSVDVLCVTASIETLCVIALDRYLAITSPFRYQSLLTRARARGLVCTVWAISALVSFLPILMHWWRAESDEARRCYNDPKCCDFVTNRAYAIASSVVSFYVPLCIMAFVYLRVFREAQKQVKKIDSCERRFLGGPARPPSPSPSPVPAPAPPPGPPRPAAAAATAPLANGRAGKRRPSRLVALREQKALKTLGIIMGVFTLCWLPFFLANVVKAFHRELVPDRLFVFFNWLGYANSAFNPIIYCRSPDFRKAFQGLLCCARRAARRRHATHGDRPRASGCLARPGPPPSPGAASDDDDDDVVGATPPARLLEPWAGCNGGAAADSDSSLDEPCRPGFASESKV
How it was run: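 Membranes/protein extracted from human neuroepithelioma cells, radioligand competition binding read by filtration and scintillation 2 h post-dose. Single 25 uM duplicate screen, then concentration-response follow-up; DMSO as negative control.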

[17] = molecular target: Beta-2 adrenergic receptor (Homo sapiens) (UniProt P07550); test: NVS_GPCR_hAdrb2: NovaScreen (NVS) G Protein-Coupled Receptor Assay for human Adrenergic, Beta 2 Receptor (Adrb2) (AID 2283261)
Sequence of Beta-2 adrenergic receptor (Homo sapiens) (P07550 whole entry, looked up): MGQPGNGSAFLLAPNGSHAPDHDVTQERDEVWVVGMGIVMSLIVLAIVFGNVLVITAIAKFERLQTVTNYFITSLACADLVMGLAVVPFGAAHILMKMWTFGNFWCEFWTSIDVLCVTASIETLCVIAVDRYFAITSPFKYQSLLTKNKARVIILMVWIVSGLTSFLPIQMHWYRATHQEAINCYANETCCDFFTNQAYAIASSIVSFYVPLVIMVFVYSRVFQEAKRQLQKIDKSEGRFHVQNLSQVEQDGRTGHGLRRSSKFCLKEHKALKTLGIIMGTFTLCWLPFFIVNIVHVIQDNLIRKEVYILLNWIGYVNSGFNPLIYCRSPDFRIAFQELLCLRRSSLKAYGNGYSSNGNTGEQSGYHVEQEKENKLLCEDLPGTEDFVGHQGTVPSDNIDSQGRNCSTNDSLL
How it was run: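 Compounds screened in duplicate at 25 uM, then actives in concentration series. Human beta-2 receptor from CHO material, cell-free; radioligand displacement after 1 h measured by filtration and scintillation against DMSO baseline.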

[18] = molecular target: human Adrenergic, Beta 3 Receptor (Adrb3), ADRB3 (gene 155) (UniProt P13945); test: NVS_GPCR_hAdrb3: NovaScreen (NVS) G Protein-Coupled Receptor Assay for human Adrenergic, Beta 3 Receptor (Adrb3) (AID 2283262)
Sequence of human Adrenergic, Beta 3 Receptor (Adrb3), ADRB3 (gene 155) (P13945 whole entry, looked up): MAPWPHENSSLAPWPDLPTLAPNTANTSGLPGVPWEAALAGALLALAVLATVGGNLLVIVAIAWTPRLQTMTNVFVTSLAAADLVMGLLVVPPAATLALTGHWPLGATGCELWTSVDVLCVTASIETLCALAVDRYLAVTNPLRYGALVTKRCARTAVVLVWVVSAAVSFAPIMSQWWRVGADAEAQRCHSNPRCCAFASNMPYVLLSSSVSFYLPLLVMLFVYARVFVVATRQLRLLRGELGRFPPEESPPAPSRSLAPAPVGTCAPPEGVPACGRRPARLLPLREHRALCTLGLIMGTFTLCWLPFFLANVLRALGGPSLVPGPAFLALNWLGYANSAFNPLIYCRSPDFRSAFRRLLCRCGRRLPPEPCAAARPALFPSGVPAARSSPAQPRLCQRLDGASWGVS
How it was run: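 A cell-free filter binding assay read by scintillation counting, with displacement of a specific radioligand measured after 1 hour. The receptor source was SK-N-MC extracts (cells pretreated with isoproterenol and 8-bromo-cAMP). Compounds were first tested at 25 uM in duplicate and then in concentration series.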

[19] = molecular target: Type-1 angiotensin II receptor (Homo sapiens) (UniProt P30556); test: NVS_GPCR_hAT1: NovaScreen (NVS) G Protein-Coupled Receptor Assay for human Angiotensin II receptor type 1 (AT1) (AID 2283263)
How it was run: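 Hits from a 25 uM duplicate screen (threshold e.g. 30% inhibition) were run in concentration-response with 50 uM top concentration. Displacement of specific radioligand from KAN-TS membrane preparations measured after 3 h by filter scintillation, DMSO as baseline.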

[20] = molecular target: human Dopamine Receptor D4.4 (DRD4.4), DRD4 (gene 1815) (UniProt P21917); test: NVS_GPCR_hDRD4.4: NovaScreen (NVS) G Protein-Coupled Receptor Assay for human Dopamine Receptor D4.4 (DRD4.4) (AID 2283264)
How it was run: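 Filter-binding assay with a tritiated or iodinated ligand, cell-free receptor prepared from CHO, 1 hour. Loss of bound radioactivity versus DMSO; single 25 uM duplicate screen, then concentration-response for actives.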

Measured: AC50

CCOP(=S)(OCC)Oc1nc(Cl)c(Cl)cc1Cl
inactive: [1]

C[C@@H]1C[C@@H]([C@H](O)CC2CC(=O)NC(=O)C2)C(=O)[C@@H](C)C1
inactive: [2]

O=C(O)C(F)(F)C(F)(F)C(F)(F)C(F)(F)C(F)(F)C(F)(F)C(F)(F)C(F)(F)C(F)(F)C(F)(F)F
inactive: [3] | [5] | [6]
active: [4] 5.1 µM | [1] 12.9 µM | [7] 2.43 µM | [8] 4.5 µM

C=C(C)C(=O)[O][Sn]([CH2]CCC)([CH2]CCC)[CH2]CCC
active: [9] 2.56 µM | [4] 6.14 µM | [5] 1.86 µM | [10] 36.2 µM | [11] 14 µM | [6] 2.16 µM | [12] 16.9 µM | [13] 4.82 µM | [14] 25 µM | [1] 0.499 µM | [7] 6.84 µM | [15] 4.06 µM | [16] 0.925 µM | [8] 0.281 µM | [17] 4.57 µM | [18] 25 µM | [19] 2.23 µM | [20] 1.75 µM

COc1cc(-c2ccc(N)c(OC)c2)ccc1N
active: [20] 16.7 µM
inactive: [3] | [1]

O=C1C2(Cl)C3(Cl)C4(Cl)C(Cl)(Cl)C5(Cl)C3(Cl)C1(Cl)C5(Cl)C24Cl (centres undefined)
inactive: [6]
active: [1] 1.04 µM | [7] 0.11 µM | [16] 0.978 µM

CC(=O)[O][Hg][c]1ccccc1
active: [3] 25 µM | [9] 4.57 µM | [4] 3.45 µM | [5] 1.58 µM | [10] 19.1 µM | [11] 6 µM | [6] 0.791 µM | [12] 31.4 µM | [13] 1.32 µM | [14] 25 µM | [1] 0.577 µM | [7] 6.98 µM | [15] 20.1 µM | [16] 0.993 µM | [8] 0.252 µM | [17] 0.934 µM | [18] 6.02 µM | [19] 15.1 µM | [20] 0.794 µM

Oc1c(I)cc(I)cc1I
inactive: [7]

CN(C)N=O
inactive: [4] | [18]

ClCCBr
inactive: [5]

COS(=O)(=O)c1ccc(C)cc1
inactive: [7]

CCN1CCC2(CC1)COc1cc3c(cc12)N(C(=O)c1ccc(-c2ccc(-c4nnc(C)o4)cc2C)cc1)CC3
active: [10] 10.2 µM | [11] 1.79 µM | [6] 23.4 µM | [1] 23.4 µM | [15] 13.9 µM | [8] 14.3 µM | [17] 23.4 µM
inactive: [18] | [20]

Cn1sc(Cl)cc1=O
inactive: [3] | [12] | [13]

CC(C)(C)c1cc(O)ccc1O
inactive: [3]

Clc1ccc(C2(Cn3cncn3)CC(Br)CO2)c(Cl)c1 (centres undefined)
active: [12] 11.8 µM

CC(C)(C)CC(C)(C)c1ccc(O)cc1
inactive: [7]
active: [1] 34.1 µM | [8] 25 µM

O=C(O)C(F)(F)C(F)(F)C(F)(F)C(F)(F)C(F)(F)C(F)(F)F
active: [4] 17.3 µM

COP(=S)(OC)Oc1ccc(Sc2ccc(OP(=S)(OC)OC)cc2)cc1
active: [7] 17.1 µM
inactive: [5]

CCNc1nc(NC(C)(C)C)nc(SC)n1
active: [14] 17.8 µM | [7] 17.4 µM

CCC(=O)C(CC(C)N(C)C)(c1ccccc1)c1ccccc1 (centres undefined)
active: [10] 5.61 µM | [11] 7.94 µM | [6] 6.69 µM | [12] 1.42 µM | [13] 18.1 µM | [1] 3.59 µM | [15] 16 µM
inactive: [8] | [18]
